In the library only some 3.2% were active in any assay of this set; here they are far more common.
ClpP mod: qHTS Assay for Activators of ClpP | hit rate 1.9% among 340,000 | purified B. subtilis ClpP, FRET peptide cleavage, 20 min | Potency, µM (highest dose often 57.5 µM), without a hit: at the top dose activity change, negative = active; active = well fitted falling curve with a large enough effect; inconclusive = small, poorly fitted or top-dose-only effect; inactive = no such curve, though single readings can be large or run the other way; also: the source files actives as falling curves though it sought activators and does not explain the sign; nearly all actives have a fitted effect of over 65% in size
Target sequence (P80244 whole entry, looked up): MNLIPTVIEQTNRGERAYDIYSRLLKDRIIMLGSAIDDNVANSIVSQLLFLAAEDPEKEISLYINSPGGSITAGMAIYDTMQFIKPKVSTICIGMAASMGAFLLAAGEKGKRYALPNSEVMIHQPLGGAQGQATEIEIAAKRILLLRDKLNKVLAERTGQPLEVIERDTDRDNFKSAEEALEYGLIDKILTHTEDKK
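Purified B. subtilis ClpP, 10 microg/mL final in Tris/HCl pH8 with KCl, BSA, glycerol and Tween-20, cleaved an Abz/nitrotyrosine-quenched decapeptide. Fluorescence (ex 320, em 430) was read at 0 and 20 min at room temperature. Delta was normalized to 5.8 microM ADEP and DMSO/no-enzyme controls.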
GLP1R ag: agonists of human GLP-1 receptor | Potency, µM (top dose mostly 45.6 µM), inactives show at the highest dose activation, actives largely listed as activators | hit rate 0.007% among 380,000 | P43220 | HEK293 GLP-1R CRE-luciferase, luminescence, 4-6 h; cells express a hypersensitive GLP-1R form; also: % of control where 0% means no effect
Target sequence (P43220 whole entry, looked up): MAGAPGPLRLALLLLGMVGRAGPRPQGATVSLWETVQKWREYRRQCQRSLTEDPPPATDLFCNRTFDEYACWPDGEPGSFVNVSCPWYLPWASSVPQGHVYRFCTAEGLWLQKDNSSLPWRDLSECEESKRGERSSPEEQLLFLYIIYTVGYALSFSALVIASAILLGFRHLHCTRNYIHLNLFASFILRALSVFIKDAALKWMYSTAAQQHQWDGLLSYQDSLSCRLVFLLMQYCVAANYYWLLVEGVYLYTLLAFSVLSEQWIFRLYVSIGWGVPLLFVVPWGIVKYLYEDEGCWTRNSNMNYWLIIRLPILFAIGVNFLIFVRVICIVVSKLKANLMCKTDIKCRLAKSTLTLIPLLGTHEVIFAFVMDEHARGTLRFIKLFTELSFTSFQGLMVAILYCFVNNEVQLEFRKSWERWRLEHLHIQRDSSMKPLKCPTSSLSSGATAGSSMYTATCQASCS
HEK293 tox: cytotoxicity in counter-screen for GLP-1R inverse agonists; AID 624418; hit rate 0.13% among 410,000; Potency, µM (series often up to 38.3 µM), for inactives: top-dose activity change, negative = inhibition, hits mostly inhibitors; HEK293 cAMP-luciferase reporter cells, luminescence, 24 h;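 also: loss of luciferase light is scored as toxicity; % is scaled to controls: 0 for no effect and ±100 for the full control effect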
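Seeding density was 200 cells/uL; after overnight-length (12 h) culture, 23 nL compounds went on for 24 h at 37 °C. Readout used a luciferase detection reagent, luminescence taken after 12 min at room temperature.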
GLP1R inv ag: inverse agonists of human GLP-1 receptor; hit rate 1.6% among 410,000; HEK293 GLP-1R CRE-luciferase, luminescence, 24 h; GLP-1R form is constitutively active; Potency, µM (series often up to 38.3 µM), for inactives: top-dose activity change, negative = inhibition, actives largely listed as inhibitors; P43220; AID 624417; also: % is scaled to controls: 0 for no effect and ±100 for the full control effect; nearly all actives have a fitted effect of over 55% in size
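Inverse agonism was detected as reduced cAMP-driven luciferase luminescence after 24 h compound treatment. The cells were HEK293 clones expressing constitutively active human GLP-1R with the reporter. Reporter-only and GPR119 cell lines served as counterscreen controls.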
* marks the source's active call; other numbers are inactive results; u = inconclusive; x = no result shown; ! = repeats disagree; [ ] = another dose, or the depositor's remark. Unless noted, calls follow the shape of the dose curve; as a rule, active = well fitted curve in the direction sought with a large enough effect; inconclusive = small, poorly fitted or top-dose-only effect, or another doubt; inactive = no such curve, though single readings can be large; an effect the other way counts as inactive or inconclusive. Potency is read from the fitted curve at half-maximal effect.

SMILES	ClpP mod	GLP1R ag	HEK293 tox	GLP1R inv ag
CCOc1cc(C#N)c(NC(=O)c2ccc(OC)c(S(=O)(=O)N3CCCCC3)c2)cc1OCC	4%	x	0%	6%
COc1ccc(NC(=O)CSCc2cc(=O)c3cc(Cl)ccc3[nH]2)cc1	0%	x	4%	6%
Cc1ccc2nc(SCC(=O)Nc3cccc(S(=O)(=O)N(C)C)c3)[nH]c2c1	1%	-1%	-24%	u
O=c1c2ccccc2sn1-c1ccccc1F	-4%	-5%	10µM*	14µM*
Cc1c(C(=O)NCc2ccccc2)sc2nc3n(c(=O)c12)CCCCC3	1%	x	3%	-1%
COC(=O)c1ccccc1NC(=O)Cn1c(=O)n(Cc2ccc(C(=O)NCc3ccc4c(c3)OCO4)cc2)c(=O)c2ccccc21	4%	1%	-2%	1%
C(=N\NC(=Nc1ccccc1)c1ccccn1)/c1ccccn1	1%	6%	-11%	u
CCC(=O)Nc1c(C#N)c2nc3ccccc3nc2n1-c1ccccc1C	3.5µM*	2%	324%	3%
CN(C)CCNC(=O)C12CC3(C)CC(C)(CC(C)(C3)C1)C2	1%	3%	-23%	8.9µM*
COCCCNC(=O)c1[nH]c2ccccc2c1Sc1ccc(C)cc1	-7%	x	-1%	u
COc1ccc(CCNC(=O)C2CCC(=O)N(CC3CCCCC3)C2)cc1 (stereo not drawn)	32µM*	1%	-1%	-16%
CCOC(=O)c1sc2c(c1C)C(c1cccs1)C1=C(CCCC1=O)N2 (stereo not drawn)	4.5µM*	4%	383%	u
CCOC(=O)c1cc(-c2ccc(C)cc2)n(CCC(=O)Nc2ccc(C(C)C)cc2)c1C	-18%	0%	-4%	2.5µM*
CCOCCCNC(=O)c1cc(Sc2ccc(C)cc2)nc2ccccc12	-6%	9%	1%	10µM*
S=C1NCCc2ccc(Cl)cc2C1c1ccccc1 (stereo not drawn)	0%	-6%	u	11µM*
COc1nc(-c2ccccc2)ccc1-c1noc(-c2cccnc2)n1	-21%	3%	5%	0%
CCn1cc(C(=O)OCC(=O)N2C(C)CCCC2C)c(=O)c2ccc(C)nc21 (stereo not drawn)	16µM*	-3%	9%	15%
Cc1cccc(S(=O)(=O)c2c(N)n(/N=C/c3ccco3)c3nc4ccccc4nc23)c1	3.5µM*	-18%	-12%	-2%
Cc1ccc(-c2nc(C(=O)NCC3CCCO3)cc3c2[nH]c2ccccc23)cc1 (stereo not drawn)	4%	-5%	u	u
O=C(O)CCCCNCc1ccccc1	0%	-5%	10%	11%
COc1ccc(OC)c(Nc2nc3ccccc3nc2-n2nc(C)cc2C)c1	0%	x	29%	22%
CC(=O)Nc1cc2c3ccccc3ccc2c2ccccc12	32µM*	-1%	-7%	1%
COc1cc(OC)cc(C(=O)N=c2sc3ccccc3n2C)c1	4%	4%	-7%	9%
O=C(COc1ccccc1C(=O)Nc1ccccc1F)Nc1ccc(Br)cc1	-7%	x	x	x
COc1cc(OC)c(OC)cc1/C=N/NC(=S)NCCN1CCOCC1	x	11%	-2%	28%
SMILES	ClpP mod	GLP1R ag	HEK293 tox	GLP1R inv ag
Cc1ccc(SCC(=O)NC(=O)NC2CCCC2)c(C)c1	x	30%	0%	-89%
Cc1ccc(SCc2nc(N)nc(Nc3ccccc3C)n2)c(C)c1	1%	3%	3%	u
COc1cc(/C=C(\C#N)c2nc3ccccc3[nH]2)ccc1OCc1cccc(C(F)(F)F)c1	-3%	x	55%	u
CCOC(=O)c1cnc(SCc2cccc(C)c2)nc1N	-2%	u	-13%	10µM*
COc1ccc(-c2nc(N3CCCCCC3)sc2C(=O)c2ccccc2)cc1	-1%	5%	29%	2µM*
COc1ccc(OC)c(NC(=O)CSc2nc(=O)n(CCN(C)C)c3c2CCC3)c1	1%	x	0%	4%
COc1cc(/C=C/CN2CCC(C(=O)NC(c3ccc(F)cc3)c3ccc4ccccc4n3)CC2)ccc1OC(C)=O (stereo not drawn)	-5%	-5%	u	10µM*
CCN1CCN(S(=O)(=O)c2ccc(Oc3ccccc3OC)cc2)CC1	20µM*	8%	3%	-12%
COc1cccc2cc(-c3cn4c(n3)sc3cc(F)ccc34)c(=O)oc12	u	x	5%	13%
CCCN(CC(=O)Nc1ccccc1Br)CC(=O)Nc1ccc(F)c(F)c1F	1%	19%	-16%	u
O=S(=O)(NCC(c1ccco1)N1CCN(c2ccc(F)cc2)CC1)c1ccc2c(c1)OCCO2 (stereo not drawn)	-3%	-2%	5%	10µM*
Clc1ccccc1-c1nnc(SCc2nc(-c3ccccc3)no2)n1-c1ccccc1	0%	x	-7%	10µM*
COc1ccccc1NC(=O)C(=O)c1cc(C)n(-c2cc(C)cc(C)c2)c1C	-4%	x	9%	u
COc1cc2ccccc2cc1C(=O)NC1CCCC1	0%	18%	-6%	u
OC(COC(c1ccc(F)cc1)c1ccc(F)cc1)CN1CCc2ccccc2C1 (stereo not drawn)	-8%	-1%	-8%	u
c1coc(C2Nc3ccccc3-c3nc4ccccc4n32)c1 (stereo not drawn)	2.8µM*	0%	1%	-6%
COc1cccc(NC(=O)c2ccccc2)c1	2%	10%	5%	11%
CC(=O)NC(CCS(C)(=O)=O)C(=O)Nc1ccccc1Cl (stereo not drawn)	16µM*	2%	-1%	21%
O=C(/C=C/c1ccc(Cl)cc1Cl)Nc1cccc(S(=O)(=O)NC2=NCCCCC2)c1	1%	9%	-15%	10µM*
Cc1ccccc1OC(C)C(=O)NCCNC(=O)C(C)Oc1ccccc1C (stereo not drawn)	-1%	x	x	x
CCCc1nc2ccccc2c(C(=O)OCC(=O)N2CCc3ccccc32)c1CC	-5%	-4%	4%	2.8µM*
COc1ccc(CC(=O)Nc2cc(-c3cn4cccnc4n3)ccc2C)cc1OC	5%	x	-12%	-22%
CC(c1ccccc1)N1CCC(CNC(=S)Nc2cccc(Cl)c2)C1 (stereo not drawn)	x	4%	u	3.2µM*
Nc1c(C(=O)NC2CCCCC2)nsc1C(=O)OCC(=O)NC1CCCCC1	25µM*	3%	2%	3%

Screening results: PubChem BioAssay, National Center for Advancing Translational Sciences (NCATS)
